This passage reports growth results from PubChem BioAssay (NCI).

Test systems include HCT-15 colon; HT29 colon; SNB-75 CNS; SNB-19 CNS; U251 CNS; PC-3 prostate; SK-MEL-5 melanoma; UACC-62 melanoma; LOX IMVI melanoma; SK-MEL-28 melanoma; SK-MEL-2 melanoma; EKVX NSCLC; SN12C renal; UO-31 renal; TK-10 renal; ACHN renal; CAKI-1 renal; A498 renal; CCRF-CEM leukemia; MOLT-4 leukemia.
Holding throughout (test): NCI-60 one-dose screen, 48 h (100 = growth as untreated, 0 = no growth, -100 = all killed)
Holding throughout (details): 10 µM unless noted

About 83,000 compounds went through this panel and 20% of them were active in at least one assay; those are over-represented in the sample as a whole.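 The endpoint reported here, percent growth, reads 100 for growth as untreated, 0 for no net growth and -100 for all cells dead.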 A number with no mark means an inactive call. Calls of active or inactive are those of the source. The calls were made as follows: active = growth percent below 10; inactive = the rest.

In the case of `CC(=O)[C@H]1CC[C@H]2[C@@H]3C[C@H](C)C4=CC(=O)CC[C@]4(C)[C@H]3C(=O)C[C@]12C`, the growth was 97.3% with HCT-15 colon; 101% in the test with HT29 colon; 89.6% with SNB-75 CNS; 100% with SNB-19 CNS; 98.2% with U251 CNS; 91.2% in the test with PC-3 prostate. For the same compound, the growth with SK-MEL-5 melanoma was 100%; with UACC-62 melanoma, 97.1%; with LOX IMVI melanoma it was 92.2%; in the test with SK-MEL-28 melanoma, 115%; with SK-MEL-2 melanoma, 98.9%; in the test on EKVX NSCLC it was 114%. The growth was 94.5% with SN12C renal; 87% in the test with UO-31 renal; 104% with TK-10 renal; 95.8% with ACHN renal; 94.8% with CAKI-1 renal; 74% in the test with A498 renal. Moreover, the figures for the growth in the test on CCRF-CEM leukemia and with MOLT-4 leukemia were 104% and 92.3%, respectively.
Regarding `O=Nc1c2cccnc2n2nnc3ccc(Cl)cc3c12`, the growth is 24.5% in the test with HCT-15 colon; 8.1% (active) in the test with HT29 colon; 63.4% in the test on SNB-75 CNS; 89.8% in the test with SNB-19 CNS; 50.6% in the test on U251 CNS; -26.9% (active) with PC-3 prostate. The growth was 96.2% with SK-MEL-5 melanoma; 73.5% in the test with UACC-62 melanoma; 26.6% with LOX IMVI melanoma; 28.3% in the test with SK-MEL-28 melanoma; 57.1% in the test with SK-MEL-2 melanoma; 77.4% in the test with EKVX NSCLC. The growth with SN12C renal was 56.5%; with UO-31 renal, -37.4% (active); in the test on TK-10 renal it was 16.5%; in the test on ACHN renal, -49.8% (active); in the test on CAKI-1 renal it was 5.93% (active); in the test on A498 renal, 88.3%. Besides, the values for the growth in the test on CCRF-CEM leukemia and with MOLT-4 leukemia were -60.5% (active) and -54.3% (active), respectively.
For `CCN(Cc1cccc(S(=O)(=O)[O-])c1)c1ccc(C(=C2C=CC(=[N+](CC)Cc3cccc(S(=O)(=O)O)c3)C=C2)c2ccccc2S(=O)(=O)O)cc1`, the growth with HCT-15 colon is 103%; with HT29 colon, 103%; in the test on SNB-75 CNS, 87.9%; with SNB-19 CNS, 106%; with U251 CNS, 99.2%; with PC-3 prostate, 93.7%. In addition, the growth was 97.4% in the test on SK-MEL-5 melanoma; 101% in the test on UACC-62 melanoma; 96% in the test with LOX IMVI melanoma; 109% in the test with SK-MEL-28 melanoma; 115% with SK-MEL-2 melanoma; 94.1% in the test with EKVX NSCLC. Moreover, the growth was 109% with SN12C renal; 85.9% in the test on UO-31 renal; 93.1% in the test with TK-10 renal; 104% in the test with ACHN renal; 96.7% with CAKI-1 renal; 134% in the test with A498 renal. For the same compound, the growth is 95.3% with CCRF-CEM leukemia and 96.5% in the test with MOLT-4 leukemia.
`COC(=O)CC1=C(c2ccc([N+](=O)[O-])cc2)CCC1=O`: the growth in the test on HCT-15 colon was 89.6%; in the test on HT29 colon, 107%; in the test with SNB-75 CNS, 82%; in the test on SNB-19 CNS it was 109%; in the test on U251 CNS, 103%; with PC-3 prostate, 91.9%. Moreover, the growth is 103% in the test on SK-MEL-5 melanoma; 100% in the test with UACC-62 melanoma; 94.6% in the test with LOX IMVI melanoma; 109% with SK-MEL-28 melanoma; 103% with SK-MEL-2 melanoma; 94.5% with EKVX NSCLC. The growth in the test with SN12C renal is 103%; with UO-31 renal it was 80.5%; in the test on TK-10 renal, 107%; in the test on ACHN renal, 102%; in the test on CAKI-1 renal it was 99.8%; in the test on A498 renal, 69.5%. The growth is 95.3% in the test on CCRF-CEM leukemia and 104% in the test with MOLT-4 leukemia.
For `CC(=O)OC1Oc2cc(C)c(C)cc2-c2oc(=O)c(-c3ccccc3)cc21` (stereo not given), the growth with HCT-15 colon is 6.95% (active); in the test on HT29 colon, -23.7% (active); with SNB-75 CNS it was -1.15% (active); in the test on SNB-19 CNS it was 26.9%; in the test on U251 CNS, 13.2%; with PC-3 prostate, -11.4% (active). The growth was 16.7% with SK-MEL-5 melanoma; 14.2% in the test on UACC-62 melanoma; 41.9% in the test with LOX IMVI melanoma; 49% with SK-MEL-28 melanoma; 17.3% in the test with SK-MEL-2 melanoma; 40.5% with EKVX NSCLC. Also, the growth in the test on SN12C renal was 43.6%; with UO-31 renal, 16.5%; with TK-10 renal it was 13.9%; in the test with ACHN renal, 34%; with CAKI-1 renal, 24.8%; in the test with A498 renal it was -1.55% (active). The growth with CCRF-CEM leukemia was -37.8% (active); in the test with MOLT-4 leukemia, -20.4% (active).
For the compound `OC(c1cc(-c2cccc(Cl)c2)nc2ccccc12)C1CCCCN1` (stereo not given), the growth is -61.9% (active) in the test on HCT-15 colon; -74.5% (active) in the test with HT29 colon; -5.41% (active) in the test on SNB-75 CNS; 18.1% in the test with SNB-19 CNS; -85.1% (active) in the test with U251 CNS; -26.2% (active) in the test with PC-3 prostate. Further, the growth is -67.5% (active) with SK-MEL-5 melanoma; -41.2% (active) in the test on UACC-62 melanoma; -90.7% (active) with LOX IMVI melanoma; -94.2% (active) with SK-MEL-28 melanoma; -92% (active) with SK-MEL-2 melanoma; 47.3% in the test on EKVX NSCLC. For the same compound, the growth was -5.08% (active) in the test with SN12C renal; -44.8% (active) in the test on UO-31 renal; -63.2% (active) with TK-10 renal; -0.726% (active) in the test with ACHN renal; -36.5% (active) in the test on CAKI-1 renal; 56.3% in the test on A498 renal. The growth in the test with CCRF-CEM leukemia was -8.29% (active); in the test with MOLT-4 leukemia, -30.6% (active).
Turning to `O=C(COc1ccc(/C=C2\Oc3ccc4ccccc4c3C2=O)cc1)c1ccc(Cl)cc1`, the growth with HCT-15 colon was 92%; in the test on HT29 colon, 87.2%; with SNB-75 CNS, 83%; in the test with SNB-19 CNS, 98.3%; in the test with U251 CNS, 94.7%; in the test on PC-3 prostate it was 93.8%. The growth with SK-MEL-5 melanoma is 92.6%; with UACC-62 melanoma, 94.3%; in the test on LOX IMVI melanoma, 53.7%; in the test with SK-MEL-28 melanoma it was 112%; in the test on SK-MEL-2 melanoma, 73.8%; in the test with EKVX NSCLC, 103%. For the same compound, the growth is 98.9% with SN12C renal; 5.25% (active) in the test on UO-31 renal; 114% in the test on TK-10 renal; 107% in the test with ACHN renal; 98.8% in the test with CAKI-1 renal; 155% with A498 renal. In addition, the growth was -26.9% (active) in the test with CCRF-CEM leukemia and 33.8% in the test on MOLT-4 leukemia.
On to `COC(=O)c1c(NC(=O)CSc2nnnn2-c2ccc(OC)cc2)sc(C)c1C`, for which the growth with HCT-15 colon was 101%; in the test with HT29 colon, 107%; with SNB-75 CNS it was 79.4%; in the test on SNB-19 CNS, 102%; with U251 CNS, 99.6%; with PC-3 prostate, 85%. For the same compound, the growth was 115% in the test with SK-MEL-5 melanoma; 74.8% in the test on UACC-62 melanoma; 91.2% in the test on LOX IMVI melanoma; 108% in the test on SK-MEL-28 melanoma; 18.8% in the test with SK-MEL-2 melanoma; 74.8% with EKVX NSCLC. Moreover, the growth in the test with SN12C renal is 81.6%; in the test with UO-31 renal, 84.6%; in the test on TK-10 renal it was 152%; in the test on ACHN renal, 87.3%; in the test on CAKI-1 renal, 102%; in the test on A498 renal it was 110%. Besides, the growth is 83.8% in the test on CCRF-CEM leukemia and 90.8% with MOLT-4 leukemia.
